Results from the supplement of paper PMC12282887.
± gives the standard deviation of the averaged measurements.

Test system: E. coli BW25113 marRABp lux reporter
Test: promoter activity interaction Z-score (Lux/OD deviation from empty-vector control); higher = stronger promoter induction by the compound
Description: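 E. coli BW25113 (wild type or ΔmarA/ΔsoxS/Δrob) carrying pTU175 luxCDABE promoter reporters was grown in LB in 384-well plates at 37°C with each of 94 compounds at 4 two-fold concentrations, in biological duplicates. Luminescence and OD600 were read every 30 min for 12 h and integrated as AUC over 8 h (0-8 h WT, 1-9 h mutants). Lux AUC was divided by OD AUC; the interaction score is the residual of a Huber robust fit of each promoter against the empty-vector control, then Z-transformed per promoter.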

Question: How did the “promoter activity interaction Z-score” value (0.056 µg/ml, genetic background: wild type) turn out when `CN(C)[C@@H]1C(O)=C(C(N)=O)C(=O)[C@@]2(O)C(O)=C3C(=O)c4c(O)cccc4[C@@](C)(O)[C@H]3C[C@@H]12` [Tetracycline] was run?
Answer: Its value is 0.665 ± 0.88.

Question: What about the “promoter activity interaction Z-score” value (0.056 µg/ml, genetic background: ΔmarA) of the same molecule?
Answer: The value was 1.07 ± 0.1.

Question: What about the “promoter activity interaction Z-score” value (0.056 µg/ml, genetic background: Δrob) of the same molecule?
Answer: Its value is 0.256 ± 0.36.

Question: What about the “promoter activity interaction Z-score” value (0.056 µg/ml, genetic background: ΔsoxS) of the same molecule?
Answer: The value was 0.136 ± 0.061.

Question: And the “promoter activity interaction Z-score” value (0.11 µg/ml, genetic background: wild type)?
Answer: Its value is 2.13 ± 0.84.

Question: And the “promoter activity interaction Z-score” value (0.11 µg/ml, genetic background: ΔmarA)?
Answer: The value was 1.76 ± 0.44.

Question: And the “promoter activity interaction Z-score” value (0.11 µg/ml, genetic background: Δrob)?
Answer: The value was 0.771 ± 0.16.

Question: And the “promoter activity interaction Z-score” value (0.11 µg/ml, genetic background: ΔsoxS)?
Answer: Its value is 1.22 ± 0.7.

Question: What about the “promoter activity interaction Z-score” value (0.22 µg/ml, genetic background: wild type) of the same molecule?
Answer: The value was 2.83 ± 0.4.

Question: What about the “promoter activity interaction Z-score” value (0.22 µg/ml, genetic background: ΔmarA) of the same molecule?
Answer: Its value is 3.06 ± 0.18.

Question: And the “promoter activity interaction Z-score” value (0.22 µg/ml, genetic background: Δrob)?
Answer: Its value is 1.16 ± 0.43.

Question: What about the “promoter activity interaction Z-score” value (0.22 µg/ml, genetic background: ΔsoxS) of the same molecule?
Answer: The value was 2.13 ± 0.087.

Question: And the “promoter activity interaction Z-score” value (0.44 µg/ml, genetic background: wild type)?
Answer: The value was 2.24 ± 1.

Question: What about the “promoter activity interaction Z-score” value (0.44 µg/ml, genetic background: ΔmarA) of the same molecule?
Answer: The value was 0.451 ± 0.1.

Question: And the “promoter activity interaction Z-score” value (0.44 µg/ml, genetic background: Δrob)?
Answer: Its value is 0.992 ± 0.29.

Question: And the “promoter activity interaction Z-score” value (0.44 µg/ml, genetic background: ΔsoxS)?
Answer: Its value is 2.56.

Question: What does the source list for `N=C(NCCCCCCNC(=N)NC(=N)Nc1ccc(Cl)cc1)NC(=N)Nc1ccc(Cl)cc1` [Chlorhexidine]?
Answer: promoter activity interaction Z-score (0.063 µg/ml, genetic background: wild type): -0.0555 ± 0.078; promoter activity interaction Z-score (0.063 µg/ml, genetic background: ΔmarA): 0.0409 ± 0.0035; promoter activity interaction Z-score (0.063 µg/ml, genetic background: Δrob): 0.173 ± 0.2; promoter activity interaction Z-score (0.063 µg/ml, genetic background: ΔsoxS): 0.0219 ± 0.055; promoter activity interaction Z-score (0.13 µg/ml, genetic background: wild type): -0.193 ± 0.069; promoter activity interaction Z-score (0.13 µg/ml, genetic background: ΔmarA): -0.0353 ± 0.43; promoter activity interaction Z-score (0.13 µg/ml, genetic background: Δrob): 0.0384 ± 0.087; promoter activity interaction Z-score (0.13 µg/ml, genetic background: ΔsoxS): 0.0405 ± 0.19; promoter activity interaction Z-score (0.25 µg/ml, genetic background: wild type): 0.0425 ± 0.12; promoter activity interaction Z-score (0.25 µg/ml, genetic background: ΔmarA): -0.101 ± 0.24; promoter activity interaction Z-score (0.25 µg/ml, genetic background: Δrob): 0.121 ± 0.2; promoter activity interaction Z-score (0.25 µg/ml, genetic background: ΔsoxS): 0.165 ± 0.33; promoter activity interaction Z-score (0.51 µg/ml, genetic background: wild type): -0.283 ± 0.1; promoter activity interaction Z-score (0.51 µg/ml, genetic background: ΔmarA): 0.127 ± 0.37; promoter activity interaction Z-score (0.51 µg/ml, genetic background: Δrob): -0.0583 ± 0.11; promoter activity interaction Z-score (0.51 µg/ml, genetic background: ΔsoxS): 0.00237 ± 0.085

Question: How did the “promoter activity interaction Z-score” value (4.8 µg/ml, genetic background: wild type) turn out when `NC(N)=S` [Thiourea] was run?
Answer: The value was -0.23 ± 0.42.

Question: And the “promoter activity interaction Z-score” value (4.8 µg/ml, genetic background: ΔmarA)?
Answer: The value was -0.11 ± 0.25.

Question: And the “promoter activity interaction Z-score” value (4.8 µg/ml, genetic background: Δrob)?
Answer: The value was -0.246 ± 0.076.

Question: And the “promoter activity interaction Z-score” value (4.8 µg/ml, genetic background: ΔsoxS)?
Answer: Its value is -0.231 ± 0.24.

Question: What about the “promoter activity interaction Z-score” value (9.5 µg/ml, genetic background: wild type) of the same molecule?
Answer: The value was -0.161 ± 0.13.

Question: What about the “promoter activity interaction Z-score” value (9.5 µg/ml, genetic background: ΔmarA) of the same molecule?
Answer: Its value is 0.055 ± 0.11.

Question: What about the “promoter activity interaction Z-score” value (9.5 µg/ml, genetic background: Δrob) of the same molecule?
Answer: Its value is -0.0456 ± 0.0082.

Question: What about the “promoter activity interaction Z-score” value (9.5 µg/ml, genetic background: ΔsoxS) of the same molecule?
Answer: The value was -0.157 ± 0.14.

Question: What about the “promoter activity interaction Z-score” value (19 µg/ml, genetic background: wild type) of the same molecule?
Answer: Its value is -0.209 ± 0.12.

Question: And the “promoter activity interaction Z-score” value (19 µg/ml, genetic background: ΔmarA)?
Answer: Its value is -0.407 ± 0.02.

Question: What about the “promoter activity interaction Z-score” value (19 µg/ml, genetic background: Δrob) of the same molecule?
Answer: The value was -0.154 ± 0.11.

Question: What about the “promoter activity interaction Z-score” value (19 µg/ml, genetic background: ΔsoxS) of the same molecule?
Answer: Its value is -0.149 ± 0.038.

Question: And the “promoter activity interaction Z-score” value (38.1 µg/ml, genetic background: wild type)?
Answer: Its value is -0.45 ± 0.34.

Question: And the “promoter activity interaction Z-score” value (38.1 µg/ml, genetic background: ΔmarA)?
Answer: The value was -0.162 ± 0.17.

Question: What about the “promoter activity interaction Z-score” value (38.1 µg/ml, genetic background: Δrob) of the same molecule?
Answer: The value was -0.0285 ± 0.12.

Question: And the “promoter activity interaction Z-score” value (38.1 µg/ml, genetic background: ΔsoxS)?
Answer: Its value is -0.0935 ± 0.032.
